Here are results for 40 compounds from ChEMBL document CHEMBL3433997, “St. Jude Leishmania screening dataset” (2016).

For this experiment, the target named is Glucose transporter (Leishmania mexicana) (UniProt O61059). The experiment in a line: ST_JUDE_LEISH: Cytotoxicity at 2uM final concentration against transgenic Leishmania Mexicana promastigotes LmGT2 that are glucose transport deficient and complemented with the L. Mexicana glucose transporter 2. Activity is measured by DNA content using SYBR green in vitro. Format: functional.
As for `O=C(Nc1ccc2nc3n(c(=O)c2c1)CCCCC3)C(=O)N1CCC(Cc2ccccc2)CC1`, the inhibition (commonly the change of the read-out against control, counted positive when it falls) is -0.44%.

Take `CC(C)CCN1CCC(Oc2ccc(NC(=O)c3cccs3)cc2Cl)C1` (stereo not given): the inhibition worked out at 9.02%.

As for `Cc1ccc2c(c1)NCC21CCN(C[C@@H](O)C2CCN(c3ccnc(Cl)c3)CC2)CC1C` (stereo not given in full), the inhibition worked out at 0.18%.

Turning to `Cc1ccc(Nc2nccc(NCC(O)c3ccc(C(F)(F)F)cc3)n2)cc1` (stereo not given), the inhibition amounted to 3.67%.

On to `COc1cc(C(F)(F)F)cc2[nH]c(CNCCCNc3nc4ccccc4[nH]3)cc12`, for which the inhibition was 5.01%.

As to `CC(C)CC(=O)N1CCNC[C@@H]1C(=O)NCCSCc1c(F)cccc1Cl`, the inhibition is 4.3%.

For the compound `Cc1c(-c2ccc(C(=O)NC3CC(C)(C)NC(C)(C)C3)cc2)[nH]c2cc(Cl)c(Cl)cc12`, the inhibition was 13.8%.

As to `CCOC(=O)N1CCN(CCCCCNc2cc(C)nc(NC(=N)Nc3ccc(Cl)cc3)n2)CC1`, the inhibition was determined as 6.08%.

For the compound `Cc1cccc2nc(-c3ccc(-c4ccc(NC(=O)NCc5ccc(F)cc5)cc4)cc3)[nH]c12`, the inhibition worked out at 0.63%.

As to `CC(C)(CNC(=O)[C@@H]1CCCN(CCOc2ccc(F)c(F)c2)C1)c1nc(-c2ccc(Cl)c(O)c2)c(-c2ccncc2)[nH]1`, the inhibition came to 1.28%.

In the case of `CCCCC(O)c1cc(O)c2c(c1)OC(C)(C)CC2C1=CCN(Cc2ccc3ccccc3c2)CC1` (stereo not given), the inhibition is 0.64%.

Take `COc1ccc(NS(=O)(=O)c2cc(NC(=O)Cn3ccccc3=O)ccc2N2CCCCC2)cc1`: the inhibition is -7.28%.

Turning to `COc1ccc(C(C(=O)NC2CCN(C[C@H](O)c3ccnc4ccc(OC)cc34)CC2)N2CCN(c3ccc([N+](=O)[O-])cc3)CC2)cc1` (stereo not given in full), the inhibition stood at 2.85%.

Take `O=C(/C=C/c1ccc(Cl)c(Cl)c1)N1CCC(CN2CCC(Cc3nc4ccccc4[nH]3)CC2)CC1`: the inhibition amounted to 3.16%.

For `O=C(Nc1ccc(C(F)(F)F)cc1)c1cccc(S(=O)(=O)NC2CCN(CC3CCCCC3)C2)c1` (stereo not given), the inhibition stood at 0.63%.

With `Cc1cnc(C(=O)Nc2cccc(-c3cccc(-c4nc5cccc(C)c5[nH]4)c3)c2)cn1`, the inhibition came out at 0.5%.

Take `Cc1[nH]c(C)c(-c2csc3ccccc23)c(=O)c1Cl`: the inhibition is 3.61%.

`Cc1cc(C(=O)NC2CCN(Cc3ccccc3)CC2)ccc1-c1nc2ccc(C(F)(F)F)cc2[nH]1`: the inhibition came out at 3.25%.

`COCCNCc1cccc(-c2ccc3c(Nc4ccc(F)cc4Cl)ccnc3c2)c1`: the inhibition was determined as 0.78%.

As for `Fc1ccc2[nH]cc(CCNCc3ccc(-c4cccc(-c5nc6ccccc6[nH]5)c4)cc3)c2c1`, the inhibition was 3.56%.

For the compound `COc1cccc(NC(=O)COc2ccc(C(=O)Nc3nc4ccccc4[nH]3)cc2)c1`, the inhibition is -1.7%.

As for `COC(=O)Cn1c(C2CCN(CC3CCC(NC(=O)/C=C/c4ccc(Cl)c(Cl)c4)CC3)CC2)nc2ccccc21` (stereo not given), the inhibition came to 2.43%.

As to `Cc1ccccc1C1CCN(c2ccc(C(=O)Nc3ccc(F)cc3)cn2)CC1`, the inhibition is 5.56%.

Take `O=C(CCc1c[nH]cn1)Nc1cccc(-c2ccc(-c3nc4ccccc4[nH]3)s2)c1`: the inhibition amounted to 1.88%.

Take `Cc1ccc(Nc2nc(N/N=C/c3ccccc3[N+](=O)[O-])nc(Nc3ccc([N+](=O)[O-])cc3)n2)cc1C`: the inhibition came to 5.3%.

Turning to `O=C(Nc1ccc(-c2cccc(-c3nc4cc(C(F)(F)F)ccc4[nH]3)c2)cc1)c1ccncc1`, the inhibition was found to be 1.87%.

As to `Cc1nnc2c(NC(=O)NC3CCCC3)cc3cc(-c4ccc(CN5CCCCC5)cc4)ccc3n12`, the inhibition was found to be 0.13%.

As to `CN1CCC(C(=O)N(Cc2ccc(-c3ccc(CNCCc4ccc(S(C)(=O)=O)cc4)cn3)cc2)C2CCN(Cc3ccccc3)CC2)CC1`, the inhibition turned out to be 5.75%.

In the case of `CCN(CC)CCN(Cc1ccc(-c2ccc(C(F)(F)F)cc2)cc1)C(=O)Cn1c(CCc2cccc(F)c2F)nc(=O)c2cccnc21`, the inhibition is 1.66%.

In the case of `Cc1[nH]n(-c2cccc(Cl)c2)c(=O)c1-c1ccc(Cl)cc1`, the inhibition is -2.07%.

On to `O=C(/C=C/c1ccc(CNCCN2CCOCC2)cc1)NCCc1ccccc1`, for which the inhibition stood at 0.2%.

`Cc1nn(-c2ccccc2)c2c1C(c1ccc(C(C)C)cc1)N1C(=N2)N(Cc2ccccc2)c2ccccc21` (stereo not given): the inhibition worked out at 1.85%.

As for `Cc1[nH]c(C)c(-c2ccc(Oc3ccc(F)cc3)cc2)c(=O)c1Br`, the inhibition was determined as 2.46%.

`O=C(c1cccc(COc2ccc3c(c2)CCN(C2CCCC2)CC3)c1)N1CCN(c2ccncc2)CC1`: the inhibition amounted to 7.88%.

On to `CCC(NC[C@@H](O)[C@H](Cc1ccccc1)NC(=O)c1cc(C2CCCC2)cc(N2CCCC2=O)c1)c1cccc(Cl)c1` (stereo not given in full), for which the inhibition was found to be 4.65%.

In the case of `Cc1cccc2nc(-c3ccc(-c4ccc(NC(=O)NCc5ccccc5)cc4)s3)[nH]c12`, the inhibition came out at 1.02%.

As to `N=C(N)NC(=O)Nc1cc(Cl)c(Cl)c(Cl)c1`, the inhibition was found to be 2.18%.

For `COc1ccc(NC(=O)CCNc2cc(C)nc(NCCc3ccc(F)cc3)n2)cc1`, the inhibition was -0.01%.

With `CC(C)CCNc1nc(NCCCc2ccccc2)c2cc(O)ccc2n1`, the inhibition is 8.25%.

Consider `CCNc1cc(-c2cccc(OC)c2)nc(Nc2ccc(F)cc2)n1`, for which the inhibition turned out to be 2.87%.
